Measurements from publication PMC7819943, “Rice protein-binding microarrays: a tool to detect cis-acting elements near promoter regions in rice”.
The full ranking holds about 39,000 sequences; the median of “fluorescence intensity (a.u.)” is about 4,300, and the highest 2% start at about 39,000. Many of the other results were omitted from the sample, so the highest values are more common in it than they were.

Molecular target: T1, OsSMF1 (Oryza sativa, UniProt Q6ZLB0 1-436)
T1 sequence: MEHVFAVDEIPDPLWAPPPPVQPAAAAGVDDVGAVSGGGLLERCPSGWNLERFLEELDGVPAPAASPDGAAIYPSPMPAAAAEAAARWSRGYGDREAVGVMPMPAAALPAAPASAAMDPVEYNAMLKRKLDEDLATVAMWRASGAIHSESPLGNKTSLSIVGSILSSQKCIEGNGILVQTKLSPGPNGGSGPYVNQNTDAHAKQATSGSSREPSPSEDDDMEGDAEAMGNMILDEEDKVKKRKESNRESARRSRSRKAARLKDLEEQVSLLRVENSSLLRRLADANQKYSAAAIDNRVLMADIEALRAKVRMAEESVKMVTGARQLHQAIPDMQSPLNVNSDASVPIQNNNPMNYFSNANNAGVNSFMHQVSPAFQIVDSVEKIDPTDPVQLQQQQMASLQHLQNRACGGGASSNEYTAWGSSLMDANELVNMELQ
Assay: protein-binding microarray (RPBM); PBS, 2% BSA, 51.3 ng/ul salmon testes DNA, 50 uM zinc acetate, 200 nM TF, 25 C, 1 h; high values mean tight binding
Conditions: protein: recombinant; tags: N-terminal polyhistidine and DsRed monomer fusion (pET32a); chain copies: 2; label: CyDye5-dUTP incorporated in the synthesized complementary strand; 3' TTTTT single-stranded linker to array surface; dsDNA, one strand shown
Method in brief: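 Transcription factors, each fused N-terminally to a polyhistidine tag and DsRed, were expressed in E. coli BL21-CodonPlus and purified on Ni–NTA. A custom Agilent array was made double-stranded by primer extension with Cy5-dUTP and blocked with 2% BSA. It was incubated with 200 nM protein in PBS, 2% BSA, salmon testes DNA and 50 µM zinc acetate at 25 °C for 1 h, then washed. The binding signal is per-feature fluorescence intensity (arbitrary units) read on an Axon 4000B scanner.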

| Sequence | binding signal |
| --- | --- |
| ACACTATGATTATAATATATTTACATGTGTGAATTGTTTACGGAGTCACCTAGTGCAG | 3640 fluorescence intensity (a.u.) |
| GCTAGCTATTGTTGATTTGTCGTGTTGTAATATATACACTCGGAGTCACCTAGTGCAG | 4680 fluorescence intensity (a.u.) |
| CTCTTCAGGGAACAGAATCAAATCAGCATTTTAACTAACTCGGAGTCACCTAGTGCAG | 40100 fluorescence intensity (a.u.) |
| TGCTTCTGATACTCACGTATATTTCATACACACGTGAATGCGGAGTCACCTAGTGCAG | 3210 fluorescence intensity (a.u.) |
| CAGTGCTAGGGAAGCGACCAATGATGGATAGTGGGAGGCACGGAGTCACCTAGTGCAG | 45600 fluorescence intensity (a.u.) |
| TCCTCTTGCCTCCTCCGCTGAGGCAGCCAGTGCGTGCGCCCGGAGTCACCTAGTGCAG | 3360 fluorescence intensity (a.u.) |
| GGCCAGCCGTGTAGGCGGAGGCACCACTCGGCGGCGACGGCGGAGTCACCTAGTGCAG | 49900 fluorescence intensity (a.u.) |
| TATGACATCGGCTCAAAGATAAATGATATGTCATCGGCATCGGAGTCACCTAGTGCAG | 3540 fluorescence intensity (a.u.) |
| GAGGTACCGGCCGTACGCGCCGCGGAGGCGGACGTAGGGCCGGAGTCACCTAGTGCAG | 31200 fluorescence intensity (a.u.) |
| TAACTTCTTGCAGAAATGCCTCGTCATCGGTGACGCCGTTCGGAGTCACCTAGTGCAG | 4870 fluorescence intensity (a.u.) |
| CCAATTTGACGTGAAATGTTTAGATGATCTCTTGCCAGTACGGAGTCACCTAGTGCAG | 3150 fluorescence intensity (a.u.) |
| TAATCCAGTACTACTTGCTGTGACAGTGTGATGTGCTTGTCGGAGTCACCTAGTGCAG | 3540 fluorescence intensity (a.u.) |
| AGAAATCAACTTCAAACCTTTATTCTCAACATCAGGAGATCGGAGTCACCTAGTGCAG | 26000 fluorescence intensity (a.u.) |
| TCATTAACATCAATATGAATGTGAGAAATGCTAGAATGACCGGAGTCACCTAGTGCAG | 3240 fluorescence intensity (a.u.) |
| CGCTGCGGGGAGTCGGCGCTTCGTCGGAGGCGGCGGGGCGCGGAGTCACCTAGTGCAG | 3230 fluorescence intensity (a.u.) |
| GGCGGCGATGGCGGCCGTGCTGACGGACGATTTCCTGCTCCGGAGTCACCTAGTGCAG | 3220 fluorescence intensity (a.u.) |
| ATACCGGTGCGTTACAACGAGGTGAATGTTATTTTAATTTCGGAGTCACCTAGTGCAG | 25200 fluorescence intensity (a.u.) |
| ACTAGTTTACAACCACACCAACATGTAGGCATGAACATGGCGGAGTCACCTAGTGCAG | 22900 fluorescence intensity (a.u.) |
| GATGGGCCCACCCGTCATCCACACGAGGGCCACGCCTTGCCGGAGTCACCTAGTGCAG | 3380 fluorescence intensity (a.u.) |
| TTTCTTTTCTTCTTTCCTTCTCCCCACGGAGGTGTACGTACGGAGTCACCTAGTGCAG | 3440 fluorescence intensity (a.u.) |
| TATCCATGGTGTTTAACAATATATCACTGGATACACGTGTCGGAGTCACCTAGTGCAG | 9700 fluorescence intensity (a.u.) |

| Sequence | binding signal |
| --- | --- |
| CGCAGCCCGAGCCCGCCGTATTCCACGTCGACGCTGTCGTCGGAGTCACCTAGTGCAG | 5720 fluorescence intensity (a.u.) |
| TTTACCATTGCGGGTGCTCTAATAGGTGGCATGCCATGCGCGGAGTCACCTAGTGCAG | 4740 fluorescence intensity (a.u.) |
| ACAATGTTCCGGGTCTTATATTGCCAAATCAGTGACGTACCGGAGTCACCTAGTGCAG | 59800 fluorescence intensity (a.u.) |
| ACAAGGCAACTACTCCTAGCTAGTAAGCATCAATGCATGGCGGAGTCACCTAGTGCAG | 4520 fluorescence intensity (a.u.) |
| GTCACCTAAGTGCCATGTCAACGCCACGTGGAAAGAAGACCGGAGTCACCTAGTGCAG | 25100 fluorescence intensity (a.u.) |
| CTCTCCCGCCTCGCCCGTCGACGCCCGCGCCACGTGCAGCCGGAGTCACCTAGTGCAG | 6190 fluorescence intensity (a.u.) |
| CATATGCCATCTAATCATCCTTGTCTGATGTCATTTATTCCGGAGTCACCTAGTGCAG | 5870 fluorescence intensity (a.u.) |
| TATGTCAATACTGTATGCATATATTAACATAAAATATCTCCGGAGTCACCTAGTGCAG | 4760 fluorescence intensity (a.u.) |
| CGCATTGAGCCATTTACACTACACACACAGCCCCAGATTCCGGAGTCACCTAGTGCAG | 3420 fluorescence intensity (a.u.) |
| TCGCCGGGCTTCTCTACGAGTACCTCGTCATCCCGTCCACCGGAGTCACCTAGTGCAG | 5700 fluorescence intensity (a.u.) |
| ATTTAATAACTTCTATGGACAATATGTGCCCTGAAACTACCGGAGTCACCTAGTGCAG | 48800 fluorescence intensity (a.u.) |
| CCGTCGACTCTGTGCCACGTCCTGTTGCTCGTCGGATTCCCGGAGTCACCTAGTGCAG | 14000 fluorescence intensity (a.u.) |
| TATGATTTTAAATTCGTCATACTCTAGTTAGCCTAGAAAACGGAGTCACCTAGTGCAG | 3430 fluorescence intensity (a.u.) |
| GACGCGTACGCACGGTGGGACGCGGTGGTGGGGTGCTGGGCGGAGTCACCTAGTGCAG | 3920 fluorescence intensity (a.u.) |
| GAAGTGTCCATATTGAGTCATTTGTCCATTTGCCCAGGCACGGAGTCACCTAGTGCAG | 4960 fluorescence intensity (a.u.) |
| GGCGCCGTGCCGTAATCCATCTCCTCCGTCGTCCAACCTCCGGAGTCACCTAGTGCAG | 44900 fluorescence intensity (a.u.) |
| ACCAAAATTCTCATATCTCTCAACTAAACAAAACTCTTAACGGAGTCACCTAGTGCAG | 3300 fluorescence intensity (a.u.) |
| TCAGATAGCCACCATGACATGTATCAGTACATGCAGTGATCGGAGTCACCTAGTGCAG | 4480 fluorescence intensity (a.u.) |
| CCGTCGTGCTGGGTGTGGCGCCGGAGAAGAAGGCGCAGCACGGAGTCACCTAGTGCAG | 41700 fluorescence intensity (a.u.) |
| AAACGATAATATACCTTGTATAGTCATCCAACTCTTATTTCGGAGTCACCTAGTGCAG | 3630 fluorescence intensity (a.u.) |
| CTGGTCGGCGCGGGCACGCGCTTGCGGAGGCTGGGGAGTCCGGAGTCACCTAGTGCAG | 39700 fluorescence intensity (a.u.) |
